Source: the supplement of paper PMC11732987, “Enantioselective OTUD7B fragment discovery through chemoproteomics screening and high-throughput optimisation” (Communications Chemistry, 2025)

What was measured:
Experiment in all cases: log2 ratio of Biotin-Ahx-Ub-VS probe labelling (fragment/DMSO); higher = less target engagement (more negative = stronger competition), active = hit call of the paper (q ≤ 0.05, log2 ratio ≤ -1)
Details in all cases: compound concentration: 200 uM; treatment time: 3 h
USP19 = target: T1, USP19 (UniProt O94966)
T1 sequence (whole entry): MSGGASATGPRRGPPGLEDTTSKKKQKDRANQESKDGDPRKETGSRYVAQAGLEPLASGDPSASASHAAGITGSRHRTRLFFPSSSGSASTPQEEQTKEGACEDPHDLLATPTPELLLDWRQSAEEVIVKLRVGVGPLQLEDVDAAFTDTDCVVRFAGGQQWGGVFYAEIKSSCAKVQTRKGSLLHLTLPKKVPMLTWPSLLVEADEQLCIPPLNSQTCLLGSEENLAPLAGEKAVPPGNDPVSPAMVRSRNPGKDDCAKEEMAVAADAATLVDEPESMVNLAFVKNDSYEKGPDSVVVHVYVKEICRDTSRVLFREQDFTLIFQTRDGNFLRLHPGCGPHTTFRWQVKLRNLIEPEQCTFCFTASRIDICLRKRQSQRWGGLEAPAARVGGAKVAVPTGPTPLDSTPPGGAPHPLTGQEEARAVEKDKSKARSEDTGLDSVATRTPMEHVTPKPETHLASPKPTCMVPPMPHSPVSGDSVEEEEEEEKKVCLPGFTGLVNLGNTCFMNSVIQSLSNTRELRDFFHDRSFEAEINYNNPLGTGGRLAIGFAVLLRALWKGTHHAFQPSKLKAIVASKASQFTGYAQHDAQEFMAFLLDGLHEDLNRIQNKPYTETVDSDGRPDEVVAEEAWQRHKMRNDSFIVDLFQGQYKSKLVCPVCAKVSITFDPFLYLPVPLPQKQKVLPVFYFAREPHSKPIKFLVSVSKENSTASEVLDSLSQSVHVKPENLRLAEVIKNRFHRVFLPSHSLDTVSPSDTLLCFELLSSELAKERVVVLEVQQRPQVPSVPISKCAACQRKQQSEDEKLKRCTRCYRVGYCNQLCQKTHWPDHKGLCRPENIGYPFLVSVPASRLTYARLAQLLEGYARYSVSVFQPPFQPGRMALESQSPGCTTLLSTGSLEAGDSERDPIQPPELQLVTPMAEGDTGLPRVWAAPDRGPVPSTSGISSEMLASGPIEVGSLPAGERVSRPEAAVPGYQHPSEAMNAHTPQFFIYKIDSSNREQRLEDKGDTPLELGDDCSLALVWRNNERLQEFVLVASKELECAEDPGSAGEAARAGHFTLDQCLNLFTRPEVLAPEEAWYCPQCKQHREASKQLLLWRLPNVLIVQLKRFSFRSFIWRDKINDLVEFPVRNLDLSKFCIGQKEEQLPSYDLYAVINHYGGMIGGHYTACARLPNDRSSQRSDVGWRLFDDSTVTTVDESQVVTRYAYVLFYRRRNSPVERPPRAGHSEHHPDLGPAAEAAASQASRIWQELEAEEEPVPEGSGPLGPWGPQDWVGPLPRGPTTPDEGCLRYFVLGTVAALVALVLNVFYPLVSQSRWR
In short: (§1)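 Fragment (200 µM) or vehicle was incubated for 3 h with triplicate HEK293T lysate samples of 495 µg, which were then treated with Biotin-Ahx-Ub-VS at 0.5 µM final for 1 h. Labelled DUBs were enriched on NeutrAvidin, digested with LysC and trypsin, and analysed by diaPASEF LC-MS/MS. Values are average log2 fragment/vehicle ratios from an unpaired t-test on global-median-normalised Spectronaut label-free quantities, using proteins with ≥2 unique peptides.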

USP22 = target: T2, USP22 (UniProt Q9UPT9)
T2 sequence (whole entry): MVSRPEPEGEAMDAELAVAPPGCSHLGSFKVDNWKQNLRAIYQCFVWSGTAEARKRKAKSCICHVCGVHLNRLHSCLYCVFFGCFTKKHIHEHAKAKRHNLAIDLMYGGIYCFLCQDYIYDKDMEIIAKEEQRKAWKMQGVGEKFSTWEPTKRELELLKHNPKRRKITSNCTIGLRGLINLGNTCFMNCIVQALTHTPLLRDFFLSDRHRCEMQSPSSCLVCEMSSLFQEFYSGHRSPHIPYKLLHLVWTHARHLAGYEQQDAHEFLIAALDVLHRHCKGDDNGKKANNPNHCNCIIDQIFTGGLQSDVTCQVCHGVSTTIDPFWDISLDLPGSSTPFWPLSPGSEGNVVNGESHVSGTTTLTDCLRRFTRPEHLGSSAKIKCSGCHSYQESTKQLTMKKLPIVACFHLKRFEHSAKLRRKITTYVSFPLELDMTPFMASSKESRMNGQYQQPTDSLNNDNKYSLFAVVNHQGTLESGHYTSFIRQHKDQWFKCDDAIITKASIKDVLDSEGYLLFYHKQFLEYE
In short: as §1

USP24 = USP24 (UniProt Q9UPU5)
In short: as §1

USP25 = target: T3, USP25 (UniProt Q9UHP3)
T3 sequence (whole entry): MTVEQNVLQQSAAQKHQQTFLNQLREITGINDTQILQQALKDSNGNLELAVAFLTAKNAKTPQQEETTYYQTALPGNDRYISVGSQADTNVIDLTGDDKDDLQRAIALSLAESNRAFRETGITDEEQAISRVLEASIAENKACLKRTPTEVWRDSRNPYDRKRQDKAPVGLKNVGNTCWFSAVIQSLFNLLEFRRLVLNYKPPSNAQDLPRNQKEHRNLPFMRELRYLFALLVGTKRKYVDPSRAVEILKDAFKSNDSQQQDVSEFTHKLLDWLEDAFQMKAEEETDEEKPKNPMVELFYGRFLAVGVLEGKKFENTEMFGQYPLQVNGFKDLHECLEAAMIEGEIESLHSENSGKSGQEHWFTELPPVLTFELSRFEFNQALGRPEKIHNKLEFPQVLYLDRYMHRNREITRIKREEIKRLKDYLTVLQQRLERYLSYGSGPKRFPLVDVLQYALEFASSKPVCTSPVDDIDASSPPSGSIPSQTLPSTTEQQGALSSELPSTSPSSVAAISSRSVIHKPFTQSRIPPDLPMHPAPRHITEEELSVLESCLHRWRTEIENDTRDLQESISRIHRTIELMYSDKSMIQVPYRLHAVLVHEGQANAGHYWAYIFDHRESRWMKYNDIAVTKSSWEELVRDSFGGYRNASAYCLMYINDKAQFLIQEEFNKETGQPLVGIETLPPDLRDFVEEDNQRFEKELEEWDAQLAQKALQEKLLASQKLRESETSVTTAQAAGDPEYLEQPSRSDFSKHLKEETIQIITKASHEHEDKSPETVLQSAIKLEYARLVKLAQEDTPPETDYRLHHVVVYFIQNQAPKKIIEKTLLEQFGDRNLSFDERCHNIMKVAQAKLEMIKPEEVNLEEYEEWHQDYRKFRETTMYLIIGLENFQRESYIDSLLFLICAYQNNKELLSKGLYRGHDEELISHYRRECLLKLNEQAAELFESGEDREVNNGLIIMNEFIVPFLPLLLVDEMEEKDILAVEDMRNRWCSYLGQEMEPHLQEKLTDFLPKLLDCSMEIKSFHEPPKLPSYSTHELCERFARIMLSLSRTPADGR
In short: as §1

USP28 = target: T4, USP28 (UniProt Q96RU2)
T4 sequence (whole entry): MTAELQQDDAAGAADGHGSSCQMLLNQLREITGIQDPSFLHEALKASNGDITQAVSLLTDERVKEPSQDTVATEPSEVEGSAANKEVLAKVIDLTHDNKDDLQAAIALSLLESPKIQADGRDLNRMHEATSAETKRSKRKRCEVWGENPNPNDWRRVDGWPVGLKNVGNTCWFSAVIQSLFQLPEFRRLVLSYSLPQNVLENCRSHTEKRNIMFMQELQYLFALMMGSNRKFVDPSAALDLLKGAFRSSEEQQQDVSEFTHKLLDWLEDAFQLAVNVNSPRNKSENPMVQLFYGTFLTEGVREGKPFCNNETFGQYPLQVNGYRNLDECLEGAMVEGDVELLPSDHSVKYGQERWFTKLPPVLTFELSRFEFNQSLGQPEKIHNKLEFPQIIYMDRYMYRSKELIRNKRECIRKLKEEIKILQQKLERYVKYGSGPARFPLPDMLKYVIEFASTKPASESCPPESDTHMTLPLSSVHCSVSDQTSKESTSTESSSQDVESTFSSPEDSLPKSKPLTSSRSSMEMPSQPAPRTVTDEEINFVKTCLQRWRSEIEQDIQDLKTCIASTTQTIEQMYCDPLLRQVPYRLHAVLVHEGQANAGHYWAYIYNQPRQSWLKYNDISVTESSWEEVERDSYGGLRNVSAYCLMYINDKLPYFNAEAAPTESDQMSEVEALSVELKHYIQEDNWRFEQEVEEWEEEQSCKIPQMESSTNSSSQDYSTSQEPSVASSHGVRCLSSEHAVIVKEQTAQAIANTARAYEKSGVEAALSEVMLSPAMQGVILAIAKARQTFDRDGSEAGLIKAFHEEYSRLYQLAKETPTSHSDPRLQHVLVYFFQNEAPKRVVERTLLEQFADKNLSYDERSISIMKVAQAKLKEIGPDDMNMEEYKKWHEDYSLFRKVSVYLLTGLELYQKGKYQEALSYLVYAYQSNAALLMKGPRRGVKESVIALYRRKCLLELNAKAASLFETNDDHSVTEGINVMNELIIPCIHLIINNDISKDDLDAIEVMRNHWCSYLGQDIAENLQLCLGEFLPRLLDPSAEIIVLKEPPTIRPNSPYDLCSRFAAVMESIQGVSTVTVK
In short: as §1

Measured: log2 ratio of Biotin-Ahx-Ub-VS probe labelling

Chain of USP24 (Q9UPU5 whole entry): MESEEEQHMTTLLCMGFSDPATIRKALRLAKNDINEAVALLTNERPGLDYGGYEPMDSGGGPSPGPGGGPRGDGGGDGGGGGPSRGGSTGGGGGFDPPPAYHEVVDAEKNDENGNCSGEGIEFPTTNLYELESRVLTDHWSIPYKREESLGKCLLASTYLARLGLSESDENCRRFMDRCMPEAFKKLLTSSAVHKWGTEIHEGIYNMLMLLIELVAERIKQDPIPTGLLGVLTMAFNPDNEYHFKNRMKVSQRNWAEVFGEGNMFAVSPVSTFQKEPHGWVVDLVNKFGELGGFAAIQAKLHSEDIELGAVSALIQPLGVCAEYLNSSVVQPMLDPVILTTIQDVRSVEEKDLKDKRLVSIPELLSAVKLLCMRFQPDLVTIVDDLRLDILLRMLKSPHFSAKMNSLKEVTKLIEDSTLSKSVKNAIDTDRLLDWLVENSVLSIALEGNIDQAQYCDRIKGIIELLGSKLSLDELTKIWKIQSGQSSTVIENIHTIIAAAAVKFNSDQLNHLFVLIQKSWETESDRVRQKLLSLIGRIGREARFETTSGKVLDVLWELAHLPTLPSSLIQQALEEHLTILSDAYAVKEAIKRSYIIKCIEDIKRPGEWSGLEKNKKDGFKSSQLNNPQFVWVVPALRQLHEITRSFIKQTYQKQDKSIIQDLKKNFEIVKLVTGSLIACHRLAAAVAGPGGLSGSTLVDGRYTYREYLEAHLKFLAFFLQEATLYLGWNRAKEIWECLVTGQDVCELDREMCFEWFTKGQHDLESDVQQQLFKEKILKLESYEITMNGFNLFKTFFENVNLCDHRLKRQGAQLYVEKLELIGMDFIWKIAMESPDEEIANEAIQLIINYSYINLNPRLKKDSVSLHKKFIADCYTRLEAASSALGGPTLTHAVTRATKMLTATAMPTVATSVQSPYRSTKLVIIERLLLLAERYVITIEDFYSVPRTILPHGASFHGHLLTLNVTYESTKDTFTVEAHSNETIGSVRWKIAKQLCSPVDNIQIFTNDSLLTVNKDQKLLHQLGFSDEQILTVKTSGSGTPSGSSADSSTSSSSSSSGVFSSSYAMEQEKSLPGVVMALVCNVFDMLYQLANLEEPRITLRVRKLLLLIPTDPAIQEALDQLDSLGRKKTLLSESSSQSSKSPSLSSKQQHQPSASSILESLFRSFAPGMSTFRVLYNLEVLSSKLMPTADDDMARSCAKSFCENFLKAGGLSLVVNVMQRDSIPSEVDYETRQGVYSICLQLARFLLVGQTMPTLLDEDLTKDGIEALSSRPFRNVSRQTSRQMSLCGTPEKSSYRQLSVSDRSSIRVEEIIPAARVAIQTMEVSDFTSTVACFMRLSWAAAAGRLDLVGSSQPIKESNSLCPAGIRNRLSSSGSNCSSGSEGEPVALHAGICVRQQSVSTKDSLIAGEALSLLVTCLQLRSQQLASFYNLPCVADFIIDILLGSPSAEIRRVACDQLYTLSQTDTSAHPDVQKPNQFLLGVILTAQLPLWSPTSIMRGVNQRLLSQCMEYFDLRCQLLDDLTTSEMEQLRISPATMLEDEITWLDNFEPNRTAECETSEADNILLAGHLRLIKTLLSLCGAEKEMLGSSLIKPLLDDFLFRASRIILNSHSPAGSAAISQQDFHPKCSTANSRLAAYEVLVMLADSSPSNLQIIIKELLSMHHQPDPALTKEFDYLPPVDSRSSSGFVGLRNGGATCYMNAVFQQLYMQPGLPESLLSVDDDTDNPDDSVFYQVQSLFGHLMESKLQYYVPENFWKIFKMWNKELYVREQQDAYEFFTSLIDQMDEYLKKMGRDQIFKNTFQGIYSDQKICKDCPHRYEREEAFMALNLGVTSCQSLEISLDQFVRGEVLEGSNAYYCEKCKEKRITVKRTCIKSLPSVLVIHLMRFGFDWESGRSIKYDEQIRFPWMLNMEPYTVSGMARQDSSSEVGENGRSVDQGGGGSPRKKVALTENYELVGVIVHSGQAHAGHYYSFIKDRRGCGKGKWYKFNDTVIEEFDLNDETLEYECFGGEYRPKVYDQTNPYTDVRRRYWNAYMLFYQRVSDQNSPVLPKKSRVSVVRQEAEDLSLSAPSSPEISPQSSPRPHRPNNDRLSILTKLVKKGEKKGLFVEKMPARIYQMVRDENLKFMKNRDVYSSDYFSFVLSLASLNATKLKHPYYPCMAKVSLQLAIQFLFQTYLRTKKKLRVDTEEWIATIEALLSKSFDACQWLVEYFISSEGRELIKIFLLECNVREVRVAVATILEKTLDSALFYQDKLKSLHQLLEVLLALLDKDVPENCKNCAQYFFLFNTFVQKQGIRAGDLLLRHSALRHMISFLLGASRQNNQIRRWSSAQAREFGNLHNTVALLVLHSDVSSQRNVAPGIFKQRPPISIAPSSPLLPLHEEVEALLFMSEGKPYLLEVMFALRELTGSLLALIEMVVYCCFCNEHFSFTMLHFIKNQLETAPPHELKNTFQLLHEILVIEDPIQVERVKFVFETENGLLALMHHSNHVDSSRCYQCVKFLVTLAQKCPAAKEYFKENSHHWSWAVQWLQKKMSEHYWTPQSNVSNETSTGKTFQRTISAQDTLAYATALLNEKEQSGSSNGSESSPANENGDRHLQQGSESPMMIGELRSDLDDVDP

O=C(CCl)N1CCC[C@@H]1c1ccon1
inactive: USP19 -0.377 | USP22 -0.153 | USP24 -0.653 | USP25 -0.618 | USP28 -0.64
